Screening data from PubChem.
A selection: hits, their analogues and other compounds. The true share with any hit is near 1.3%.
NR5A2 inv ag: NR5A2 inverse agonism in reporter assay; O00482; HEK293T StAR-luciferase reporter, LRH-1 transfected, 24 h; inhibition, % at 3.6 µM; hit rate 0.13% among 360,000; AID 602396;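 active means inhibition above the mean inhibition of all tested compounds plus 3 SD, cut at about 73% in these data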;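 further: 0% = DMSO wells and 100% = reporter-only cells lacking LRH-1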
NCOA1 inh: inhibitors of human steroid receptor coactivator 1 (SRC1). Q15788. AID 588354. hit rate 0.12% among 360,000. HEK293 GAL4-SRC1 luciferase reporter, luminescence. inhibition, % at 3.6 µM;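 active means inhibition above the campaign mean plus 3 SD, with each screening campaign given its own cutoff, cut at about 60% in these data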;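 further: 0% = DMSO treated cells and 100% = gossypol at 36 µM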
Gli-Sufu block: Gli-Sufu pathway antagonism; Sufu-KO-LIGHT fibroblasts, Gli luciferase reporter luminescence; inhibition, % at 5 µM; hit rate 0.74% among 340,000;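 active means inhibition above about 55%, limit read from the data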;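 further: 0% = DMSO-treated cells and 100% = wells with medium but no cells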
NCOA2 inhibitor: human SRC2 (NCOA2) inhibition; HEK293 GAL4-SRC2 luciferase reporter, luminescence; hit rate 0.17% among 370,000; inhibition, % at 9 µM; AID 651957;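 active means inhibition above the mean inhibition of all tested compounds plus 3 SD, set per campaign, cut at about 52% in these data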;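 further: 0% = DMSO treated cells and 100% = cells given Gossypol at 36 µM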
NCOA3 inh: inhibits human SRC3 coactivator; HEK293 GAL4-SRC3 luciferase reporter, luminescence; inhibition, % at 3.6 µM; hit rate 0.17% among 360,000;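 active means inhibition above a per-campaign cutoff, the mean of all compounds plus 3 SD, cut at about 60% in these data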;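 further: 0% = DMSO-treated cells and 100% = gossypol-treated cells at 36 µM; higher means less SRC3-driven luciferase light from the GAL4 reporter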
NR2F2 inh: inhibitors of human COUP-TFII (NR2F2); HEK293T NGFI-A luciferase reporter, luminescence; hit rate 0.7% among 370,000; P24468; inhibition, % at 8.6 µM;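 active means inhibition above a per-plate cutoff, mean inhibition of test wells between control levels plus 3 SD, cut at about 38% in these data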;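 further: cells cotransfected with COUP-TFII expression vector driving the NGFI-A reporter; 0% = median of COUP-TF2 test wells and 100% = reporter-only cells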
Gal4-VP16 ctr: VP16 inhibition counter-screen for COUP-TFII; shares compounds with NR2F2 inh; HEK293 Gal4-VP16 luciferase reporter, luminescence; inhibition, % at 8.5 µM; hit rate 25% among 2,500; in the data active means inhibition above about 13%
NR2F2 inh conf: confirmation of human COUP-TFII (NR2F2) inhibitors; HEK293 NGFI-A luciferase reporter, luminescence; shares compounds with NR2F2 inh; inhibition, % at 8.5 µM; hit rate 45% among 2,500;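 active means mean inhibition over three repeats above a set limit taken from the earlier primary screen, cut at about 38% in these data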;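 further: 100% = cells given the luciferase reporter alone without the COUP-TF2 vector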
* = called active by the depositor; . = not tested or not shown; ! = not confirmed by another sample.

SMILES | NR5A2 inv ag | NCOA1 inh | Gli-Sufu block | NCOA2 inhibitor | NCOA3 inh | NR2F2 inh | Gal4-VP16 ctr | NR2F2 inh conf
Fc1ccc(-n2cc(-c3ccccc3)[n+]3c2SCC3)cc1 | -7 | 3 | 46 | -1 | 10 | 17 | . | .
CCc1cc(-c2nnn(CCC3COCCO3)c2CC)ccc1-c1cn(Cc2ccccc2)nn1 (stereo unspecified) | 31 | 9 | . | 26 | -2 | 66* | -19 | 34
CCOC(=O)C1(Cc2ccc(Cl)cc2)CCN(C(=O)c2sc(C)nc2C)CC1 | -3 | 1 | 21 | 24 | 20 | 42* | 10 | 26
O=C(NC1CCCCN(Cc2cccc(C(F)(F)F)c2)C1=O)c1ccc(-c2ccccc2)cc1 (stereo unspecified) | . | . | . | -19 | . | 5 | . | .
COc1ccc(C2C(C(=O)N3CCC(C)CC3)CC(=O)N2c2ccc(OC)cc2)cc1 (stereo unspecified) | . | . | . | 15 | . | -9 | . | .
Cc1ccccc1NC1=C/C(=N\S(=O)(=O)c2ccc(C(=O)O)cc2)c2ccccc2C1=O | 17 | 4 | 11 | -22 | 1 | -19 | . | .
CCc1nc2ccc(C(=O)Nc3ccc(NC(C)=O)cc3)cn2c1N(C)C(=O)Cc1ccccc1 | -14 | 7 | . | 13 | -2 | 53* | -8 | 3
O=C(NCCc1ccccc1F)c1ccc2c(c1)OCCO2 | 64 | 76* | 69* | 90* | 74* | 96* | 63* | 84*
CCCCCOc1ccc(Br)cc1CSC(=N)N | 43 | -14 | 66* | 30 | 27 | 66* | 16* | 47*
O=C(Nc1ccc2c(c1)OCO2)OC1CCC12CCCCC2 (stereo unspecified) | . | . | . | -87 | . | -35 | . | .
COc1ccc(Cc2nnc(N/N=C/c3ccc(Br)cc3)[nH]c2=O)cc1OC | -2 | 1 | -1 | 14 | 17 | -14 | . | .
O=C(Nc1ccc2c(c1)Cc1ccccc1-2)NC1CCCCN(Cc2cccc(Cl)c2)C1=O (stereo unspecified) | . | . | . | -11 | . | -7 | . | .
COc1ccc2nc(NC(=O)C3CCN(S(=O)(=O)c4cccs4)CC3)sc2c1 | 22 | 14 | 9 | 17 | 36 | 48* | -5 | 23
CS(=O)(=O)c1ccc(NC(=O)c2cccc(S(=O)(=O)N3CCN(Cc4ccccc4)CC3)c2)cc1 | 8 | -22 | 27 | -2 | 19 | 41* | -6 | 16
Cc1[nH]c2ccccc2c1C(=O)C(=O)Nc1ccc2c(c1)OCCO2 | -54 | -43 | -59 | -52 | -41 | -31 | . | .
COc1ccccc1NS(=O)(=O)c1cccc(-n2c(O)c(C=Nc3ccccc3C(=O)O)c3ccccc3c2=O)c1 | 17 | 11 | 4 | 3 | 29 | 39* | -9 | 46*
Cc1cc(/C=N/Nc2ncnc(N)c2[N+](=O)[O-])c(C)n1-c1ccccc1 | 11 | 42 | 54 | 43 | 46 | 52* | 44* | 78*
O=C(Nc1ccc(F)cc1)c1ccc(CN2CCc3ccccc3C2)cc1 | 15 | 20 | 1 | 19 | -2 | 45* | -41 | 34
CC(C)(C)c1ccc(C(=O)Nc2ccc(NC(=O)C(=O)O)cc2)o1 | 11 | -5 | -3 | 59* | -22 | 42* | 2 | 2
CCc1cc(C(=O)NC2CCCc3c2cnn3-c2ccc(F)cc2F)no1 (stereo unspecified) | 15 | 6 | . | 7 | -9 | 53* | -7 | 17
C=CCN(C)CC#Cc1ccccc1C | . | . | . | 7 | . | -1 | . | .
CCOC(=O)Cn1cc(CN2CCS(=O)(=O)N(Cc3ccccc3)C(C(=O)OC)C2)nn1 (stereo unspecified) | . | . | . | -34 | . | 10 | . | .
O=C(OCc1ccccc1)N1CCC2CC1c1cc(NCCc3ccccc3)ccc12 (stereo unspecified) | -6 | -9 | -14 | -3 | -18 | 1 | . | .
CC[N+](C)(CC)CCOC(=O)C(O)(c1ccccc1)C1CCCCC1 (stereo unspecified) | 18 | -2 | 5 | -11 | -25 | 2 | . | .
CC[n+]1c(C=C2C=C(C)OC(C)=C2)sc2ccccc21 | 76* | 53 | 85* | -58 | 68* | 77* | 12 | 64*
SMILES | NR5A2 inv ag | NCOA1 inh | Gli-Sufu block | NCOA2 inhibitor | NCOA3 inh | NR2F2 inh | Gal4-VP16 ctr | NR2F2 inh conf
COC(=O)c1cc(N/C(N)=N/c2nc(C)cc(C)n2)cc(C(=O)OC)c1 | 37 | 27 | . | 25 | 37 | 42* | -5 | 29
C[n+]1ccc(/C=C/c2c[nH]c3ccc(F)cc23)cc1 | 15 | 18 | 16 | -9 | -8 | 38* | 5 | 24
CCCCNC(=S)Nc1cccc2cnccc12 | 27 | 3 | 6 | 1 | 11 | 14 | . | .
CN(c1cccc(Cl)c1)S(=O)(=O)c1cccc(C(=O)Nc2nc3ccccc3[nH]2)c1 | -21 | -3 | 17 | -11 | 0 | 42* | -39 | -5
CC[n+]1c(/C=C(\C)SC)sc2ccccc21 | -3 | 6 | 4 | 13 | 4 | 4 | . | .
Cc1cc(C)cc(C(=O)OCC(=O)NCc2cccs2)c1 | 16 | 7 | -10 | 8 | 17 | 0 | . | .
Cc1cc(C)nc(SCc2nnc(SCC(N)=O)n2Cc2ccco2)n1 | -3 | -3 | 2 | -13 | 19 | 39* | 11 | 11
CCOc1ccc2nc(N3CCCC(C(=O)NCCCN4CC(C)CC(C)C4)C3)sc2c1 (stereo unspecified) | -26 | -19 | 20 | 16 | -17 | -13 | . | .
C(=N\Nc1nc2ccccc2s1)/c1ccccn1 | . | . | 75* | 69* | . | 63* | 70* | 80*
Cc1ccc(C2c3c(n[nH]c3C)C(=O)N2Cc2ccccc2)cc1 (stereo unspecified) | . | . | . | 0 | . | 1 | . | .
COc1ccc(CC(=O)Nc2ccc(C)cc2S(=O)(=O)N2CCOCC2)cc1OC | . | . | . | -6 | . | -2 | . | .
CCc1c(-c2ccccc2)ncn1Cc1cccc(-c2ccccc2)c1 | 28 | . | . | 20 | . | 29 | . | .
CCCCC(=O)NC(c1ccccc1OC)c1ccc2cccnc2c1O (stereo unspecified) | 38 | 18 | 48 | 37 | 32 | -15 | . | .
COc1ccc(-c2coc3c(C(=O)Nc4cccnc4)cccc23)c(C)c1 | -2 | -4 | . | -3 | -13 | 55* | -16 | 18
Cc1ccc(Oc2ccc(OCC(=O)Nc3ccncc3)cc2)cc1 | 61 | 40 | . | 29 | 32 | 72* | 19* | 74*
CCc1ccccc1N(C(=O)CNC(=O)c1ccco1)C(C(=O)NC1CCCC1)c1cccnc1 (stereo unspecified) | 0 | -8 | -8 | -2 | 4 | -10 | . | .
COc1ccc2c(c1)[nH]c1c(N3CCN(Cc4ccc5c(c4)OCO5)CC3)ncnc12 | 51 | 6 | 52 | 8 | 24 | 46* | 10 | 65*
